{"source": "PubChem BioAssay (EPA / NIEHS)", "key": {"[1]": {"assay": "BSK_IMphg_SRB.Mphg: Macrophage Viability Assessment in the BioMAP Diversity Plus: IMphg Assay (AID 2284295)", "settings": "primary human endothelial cells with macrophages", "method_in_brief": "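Venular endothelial cells co-cultured with macrophages, read 24 h after dosing. Total protein measured by 0.1% SRB staining after 10% TCA fixation, absorbance at 560 nm. Fitted in positive direction against DMSO baseline.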"}, "[2]": {"read-out": "Thrombomodulin, THBD (gene 7056)", "assay": "BSK_LPS_Thrombomodulin: BioMAP Diversity Plus: LPS Assay for Thrombomodulin Biomarker Activity (AID 2284296)", "settings": "primary human HUVEC with PBMC", "method_in_brief": "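Human umbilical vein endothelial cells co-cultured with PBMC and stimulated with LPS; cell-surface thrombomodulin measured by ELISA 24 hours after compound. Gain or loss versus DMSO; cytotoxicity checked by SRB staining in parallel cultures.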"}, "[3]": {"read-out": "CD69, CD69 (gene 969)", "assay": "BSK_LPS_CD69: BioMAP Diversity Plus: LPS Assay for CD69 Biomarker Activity (AID 2284303)", "settings": "primary human HUVEC with PBMC", "method_in_brief": "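Human umbilical vein endothelial cells co-cultured with PBMC under LPS stimulation, chemical exposure 24 h; cell-surface CD69 measured by ELISA and fitted in the positive direction versus DMSO.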"}}, "note": "Where “and” joins values, the source holds several entries; their conditions need not be identical. Equal entries are not always repeated. The source holds several records for some structures; these can differ, active in one and inactive in another. Calls of active or inactive are those of the source. Rule for the calls: active = hit-call score of the fitted dose curve at least 0.9, where 1 is the maximum; inactive = score below 0.9.", "data": [{"smiles": "O=C(O)C=C(C(F)(F)F)C(F)(F)F", "values": [{"measurement": "outcome", "setting": "[1]", "result": "inactive"}, {"measurement": "AC50", "setting": "[2]", "result": "1.97 µM (active)"}, {"measurement": "outcome", "setting": "[2]", "result": "inactive"}, {"measurement": "outcome", "setting": "[3]", "result": "inactive"}]}, {"smiles": "FC(F)(F)C(F)(F)C(F)(F)C(F)(F)C(F)(F)C(F)(F)CCS", "values": [{"measurement": "AC50", "setting": "[1]", "result": "2.57 µM (active)"}, {"measurement": "outcome", "setting": "[1]", "result": "inactive"}, {"measurement": "outcome", "setting": "[2]", "result": "inactive"}, {"measurement": "outcome", "setting": "[3]", "result": "inactive"}]}, {"smiles": "OCC(F)(F)C(F)(F)C(F)(F)C(F)F", "values": [{"measurement": "outcome", "setting": "[1]", "result": "inactive"}, {"measurement": "outcome", "setting": "[2]", "result": "inactive"}, {"measurement": "outcome", "setting": "[3]", "result": "inactive"}]}, {"smiles": "FC1CC(F)(F)C(F)(F)C1(F)F", "note": "(stereo unspecified)", "values": [{"measurement": "outcome", "setting": "[1]", "result": "inactive"}, {"measurement": "outcome", "setting": "[2]", "result": "inactive"}, {"measurement": "outcome", "setting": "[3]", "result": "inactive"}]}, {"smiles": "FC(F)(Br)C(F)(F)C(F)(F)C(F)(F)C(F)(F)C(F)(F)Br", "values": [{"measurement": "outcome", "setting": "[1]", "result": "inactive"}, {"measurement": "outcome", "setting": "[2]", "result": "inactive"}, {"measurement": "outcome", "setting": "[3]", "result": "inactive"}]}, {"smiles": "FC(F)(I)C(F)(F)C(F)(F)C(F)(F)I", "values": [{"measurement": "AC50", "setting": "[1]", "result": "47.8 µM (active) and 45.9 µM (active)"}, {"measurement": "outcome", "setting": "[1]", "result": "inactive"}, {"measurement": "AC50", "setting": "[2]", "result": "45.8 µM (active)"}, {"measurement": "outcome", "setting": "[2]", "result": "inactive"}, {"measurement": "outcome", "setting": "[3]", "result": "inactive"}]}, {"smiles": "O=C(O)C(F)(F)C(F)(F)C(F)(F)C(F)(F)C(F)(F)C(F)(F)C(F)(F)C(F)(F)Cl", "values": [{"measurement": "AC50", "setting": "[1]", "result": "44.4 µM (active)"}, {"measurement": "outcome", "setting": "[1]", "result": "inactive"}, {"measurement": "AC50", "setting": "[2]", "result": "30 µM (active) and 27.2 µM (active)"}, {"measurement": "AC50", "setting": "[3]", "result": "35.5 µM (active) and 40.7 µM (active)"}]}, {"smiles": "OCC(F)(F)C(F)(F)C(F)(F)C(F)(F)C(F)(F)C(F)F", "values": [{"measurement": "AC50", "setting": "[1]", "result": "0.596 µM (active)"}, {"measurement": "outcome", "setting": "[1]", "result": "inactive"}, {"measurement": "outcome", "setting": "[2]", "result": "inactive"}, {"measurement": "outcome", "setting": "[3]", "result": "inactive"}]}, {"smiles": "N=C(N)C(F)(F)C(F)(F)C(F)(F)C(F)(F)C(F)(F)C(F)(F)C(F)(F)F", "values": [{"measurement": "outcome", "setting": "[1]", "result": "inactive"}, {"measurement": "AC50", "setting": "[2]", "result": "48.7 µM (active)"}, {"measurement": "outcome", "setting": "[2]", "result": "inactive"}, {"measurement": "AC50", "setting": "[3]", "result": "45 µM (active) and 14.9 µM (active)"}]}, {"smiles": "O=C(CC(=O)C(F)(F)C(F)(F)F)C(F)(F)F", "values": [{"measurement": "outcome", "setting": "[1]", "result": "inactive"}, {"measurement": "outcome", "setting": "[2]", "result": "inactive"}, {"measurement": "outcome", "setting": "[3]", "result": "inactive"}]}, {"smiles": "FC(F)(F)C(F)(F)C(F)(F)CI", "values": [{"measurement": "outcome", "setting": "[1]", "result": "inactive"}, {"measurement": "AC50", "setting": "[2]", "result": "1.34 µM (active)"}, {"measurement": "outcome", "setting": "[2]", "result": "inactive"}, {"measurement": "outcome", "setting": "[3]", "result": "inactive"}]}, {"smiles": "C=C(C)C(=O)OCC(F)(F)C(F)(F)C(F)(F)F", "values": [{"measurement": "outcome", "setting": "[1]", "result": "inactive"}, {"measurement": "outcome", "setting": "[2]", "result": "inactive"}, {"measurement": "outcome", "setting": "[3]", "result": "inactive"}]}, {"smiles": "C=CC(F)(F)C(F)(F)C(F)(F)C(F)(F)C(F)(F)C(F)(F)C(F)(F)C(F)(F)F", "values": [{"measurement": "outcome", "setting": "[1]", "result": "inactive"}, {"measurement": "outcome", "setting": "[2]", "result": "inactive"}, {"measurement": "outcome", "setting": "[3]", "result": "inactive"}]}, {"smiles": "C=C(C)C(=O)OCC(F)(F)C(F)(F)C(F)(F)C(F)(F)C(F)(F)C(F)(F)C(F)(F)F", "values": [{"measurement": "AC50", "setting": "[1]", "result": "0.0248 µM (active)"}, {"measurement": "outcome", "setting": "[1]", "result": "inactive"}, {"measurement": "outcome", "setting": "[2]", "result": "inactive"}, {"measurement": "outcome", "setting": "[3]", "result": "inactive"}]}, {"smiles": "FC(F)(F)C(F)(F)C(F)(F)C(F)(F)C(F)(F)C(F)(F)C(F)(F)C(F)(F)F", "values": [{"measurement": "outcome", "setting": "[1]", "result": "inactive"}, {"measurement": "outcome", "setting": "[2]", "result": "inactive"}, {"measurement": "outcome", "setting": "[3]", "result": "inactive"}]}, {"smiles": "FC(F)(F)C(F)(F)C(F)(F)C(F)(F)C(F)(F)C(F)(F)C(F)(F)Br", "values": [{"measurement": "outcome", "setting": "[1]", "result": "inactive"}, {"measurement": "outcome", "setting": "[2]", "result": "inactive"}, {"measurement": "outcome", "setting": "[3]", "result": "inactive"}]}, {"smiles": "C=CC(=O)OCC(F)(F)C(F)(F)C(F)(F)C(F)(F)COC(=O)C=C", "values": [{"measurement": "AC50", "setting": "[1]", "result": "21.5 µM (active) and 51.8 µM (active)"}, {"measurement": "AC50", "setting": "[2]", "result": "51.4 µM (active)"}, {"measurement": "outcome", "setting": "[2]", "result": "inactive"}, {"measurement": "AC50", "setting": "[3]", "result": "8.63 µM (active) and 9.41 µM (active)"}]}, {"smiles": "O=C(O)C(F)(F)C(F)(F)C(F)(F)C(F)(F)F", "values": [{"measurement": "outcome", "setting": "[1]", "result": "inactive"}, {"measurement": "outcome", "setting": "[2]", "result": "inactive"}, {"measurement": "outcome", "setting": "[3]", "result": "inactive"}]}, {"smiles": "O=C(O)C(F)(F)C(F)(F)C(F)(F)C(F)(F)C(F)(F)C(F)(F)C(F)(F)C(F)(F)C(F)(F)C(F)F", "values": [{"measurement": "AC50", "setting": "[1]", "result": "49 µM (active) and 22.5 µM (active)"}, {"measurement": "AC50", "setting": "[2]", "result": "55 µM (active) and 12.4 µM (active)"}, {"measurement": "AC50", "setting": "[3]", "result": "37.8 µM (active) and 27.9 µM (active)"}]}, {"smiles": "FC(F)(F)C(F)(F)C(F)(F)C(F)(F)C(F)(F)C(F)(F)CC1CO1", "note": "(stereo unspecified)", "values": [{"measurement": "outcome", "setting": "[1]", "result": "inactive"}, {"measurement": "outcome", "setting": "[2]", "result": "inactive"}, {"measurement": "outcome", "setting": "[3]", "result": "inactive"}]}, {"smiles": "O=S(=O)(OCC(F)F)C(F)(F)F", "values": [{"measurement": "AC50", "setting": "[1]", "result": "0.221 µM (active)"}, {"measurement": "outcome", "setting": "[1]", "result": "inactive"}, {"measurement": "outcome", "setting": "[2]", "result": "inactive"}, {"measurement": "outcome", "setting": "[3]", "result": "inactive"}]}, {"smiles": "FC(F)(F)C(F)(F)C(F)(F)C(F)(F)C(F)(F)C(F)(F)C(F)(F)I", "values": [{"measurement": "outcome", "setting": "[1]", "result": "inactive"}, {"measurement": "outcome", "setting": "[2]", "result": "inactive"}, {"measurement": "outcome", "setting": "[3]", "result": "inactive"}]}, {"smiles": "O=C(O)C(F)(F)C(F)(F)C(F)F", "values": [{"measurement": "outcome", "setting": "[1]", "result": "inactive"}, {"measurement": "outcome", "setting": "[2]", "result": "inactive"}, {"measurement": "outcome", "setting": "[3]", "result": "inactive"}]}, {"smiles": "FC(F)(F)C(F)(F)CNCC(F)(F)C(F)(F)F", "values": [{"measurement": "outcome", "setting": "[1]", "result": "inactive"}, {"measurement": "AC50", "setting": "[2]", "result": "0.227 µM (active)"}, {"measurement": "outcome", "setting": "[2]", "result": "inactive"}, {"measurement": "outcome", "setting": "[3]", "result": "inactive"}]}, {"smiles": "O=C(Cl)C(F)(F)C(F)(F)C(F)(F)C(F)(F)C(F)(F)C(F)(F)C(F)(F)C(F)(F)F", "values": [{"measurement": "outcome", "setting": "[1]", "result": "inactive"}, {"measurement": "AC50", "setting": "[2]", "result": "40.9 µM (active) and 21.5 µM (active)"}, {"measurement": "outcome", "setting": "[2]", "result": "inactive"}, {"measurement": "AC50", "setting": "[3]", "result": "18.1 µM (active) and 22.1 µM (active)"}, {"measurement": "outcome", "setting": "[3]", "result": "inactive"}]}, {"smiles": "OCC(F)(F)C(F)(F)C(F)(F)C(F)(F)C(F)(F)C(F)(F)F", "values": [{"measurement": "AC50", "setting": "[1]", "result": "21.6 µM (active)"}, {"measurement": "outcome", "setting": "[1]", "result": "inactive"}, {"measurement": "outcome", "setting": "[2]", "result": "inactive"}, {"measurement": "outcome", "setting": "[3]", "result": "inactive"}]}, {"smiles": "O=C(O)C(F)(OC(F)(F)C(F)(OC(F)(F)C(F)(OC(F)(F)C(F)(F)C(F)(F)F)C(F)(F)F)C(F)(F)F)C(F)(F)F", "note": "(stereo unspecified)", "values": [{"measurement": "outcome", "setting": "[1]", "result": "inactive"}, {"measurement": "outcome", "setting": "[2]", "result": "inactive"}, {"measurement": "outcome", "setting": "[3]", "result": "inactive"}]}]}
